Rows were chosen to be rich in hits. Some 4.4% of all compounds tested hit in one or more screens of this group.
TRHR agonist-1 – TRH receptor (human) agonism | AID 493084 | P34981 | activation, % at 2 µM | TRHR cells, calcium flux fluo-8, FDSS agonist mode | actives 0.18% (n = 360,000); in the data active = activation above about 30%; note: 0% is about no effect
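TRHR-expressing cells loaded with fluo-8 calcium dye; 23 nL library compound pin-transferred, kinetic FDSS fluorescence (Ex 480/Em 530) recorded about 180 s for agonist-induced calcium release, before a 10 nM TRH EC20 addition for potentiator mode.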
D1 antag – blocks dopamine activation of the human D1 receptor. P21728. actives 3.2% (n = 360,000). activity change, negative = inhibition, % at 10 µM. HEK293 TREx D1 cells, calcium flux, dopamine EC80; active compounds read low. AID 504652; in the data active = activity change below about -30%; note: % is set by controls: 0 for no effect and ±100 for the full control effect
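Cells carrying a force-coupled, tetracycline-inducible human D1 receptor report calcium flux. Each well gets a 10 s baseline, compound with 180 s monitoring, then an EC80 dopamine stimulus with a second 180 s kinetic read.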
TRHR enhancer-1 – allosteric enhancers of human TRH receptor. AID 493056. enhancement, % at 2 µM. TRHR cells, fluo-8 calcium fluorescence, EC20 TRH enhancement. actives 0.66% (n = 360,000); in the data active = enhancement above about 30%; note: 0% is about no effect
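Enhancer read-out: after compound pinning and an initial kinetic agonist-mode read, an EC20 of TRH (10 nM final) was injected and fluo-8 calcium signal (Ex 480/Em 530) followed at 1 s/cycle for 100 cycles in TRHR-expressing cells.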
USP1-UAF1 inh – blocks the human USP1/UAF1 deubiquitinase complex; recombinant USP1/UAF1, Ub-Rhodamine cleavage fluorescence; O94782; Potency, µM (doses to about 57.1 µM), for inactives: at the top dose activity change, negative = inhibition, actives largely listed as inhibitors; actives 0.23% (n = 390,000); note: potency is the fitted concentration of half-maximal effect; % is set by controls: 0 for no effect and ±100 for the full control effect; nearly all actives have a fitted effect of over 60% in size
Target sequence (O94782 whole entry, looked up): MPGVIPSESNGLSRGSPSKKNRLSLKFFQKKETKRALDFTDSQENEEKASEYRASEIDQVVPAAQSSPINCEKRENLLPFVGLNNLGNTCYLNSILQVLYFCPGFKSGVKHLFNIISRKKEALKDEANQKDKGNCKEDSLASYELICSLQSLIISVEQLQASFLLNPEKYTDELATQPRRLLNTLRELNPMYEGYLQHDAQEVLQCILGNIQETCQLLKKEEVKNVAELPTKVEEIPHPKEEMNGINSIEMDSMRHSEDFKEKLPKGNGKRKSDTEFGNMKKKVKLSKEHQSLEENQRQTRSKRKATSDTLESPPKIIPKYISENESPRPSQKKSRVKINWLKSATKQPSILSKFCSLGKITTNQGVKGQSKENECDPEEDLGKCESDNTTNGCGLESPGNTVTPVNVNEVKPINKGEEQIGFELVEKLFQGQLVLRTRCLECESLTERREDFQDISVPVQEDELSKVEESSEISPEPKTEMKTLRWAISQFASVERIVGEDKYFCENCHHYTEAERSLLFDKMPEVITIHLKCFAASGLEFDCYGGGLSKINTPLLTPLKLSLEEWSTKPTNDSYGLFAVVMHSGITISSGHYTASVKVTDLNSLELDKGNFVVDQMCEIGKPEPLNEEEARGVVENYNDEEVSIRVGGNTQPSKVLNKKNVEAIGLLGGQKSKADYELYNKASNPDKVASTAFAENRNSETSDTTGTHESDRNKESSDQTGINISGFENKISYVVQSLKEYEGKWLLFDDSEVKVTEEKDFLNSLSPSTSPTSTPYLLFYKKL
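USP1/UAF1 complex at 1 nM was preincubated with compound for 15 min at room temperature, then Ub-Rho substrate (150nM final) was added. Fluorescence (480/540 nm) was read kinetically, 6 reads every 60 seconds.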
D1 PAM – potentiators of human D1 dopamine receptor; HEK293 TREx D1 cells, calcium flux, dopamine EC20 potentiation; P21728; AID 504651; potentiation, % at 10 µM; actives 0.036% (n = 360,000); in the data active = potentiation above about 30%; note: 0% is about no effect
D1 ag – activates the human D1 dopamine receptor | P21728 | HEK293 T-REx D1 cells, calcium flux, agonist mode | activation, % at 2 µM | actives 1% (n = 360,000) | AID 504660; in the data active = activation above about 30%; note: 0% is about no effect
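Agonism was scored from calcium flux recorded over 180 s (1 read/s) after pintool compound addition, following a 10-cycle baseline. Cells were inducible force-coupled HEK293 TREx D1, plated overnight at 30 C and loaded with no-wash calcium dye.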
TRHR enhancer-2 – human TRH receptor allosteric enhancement confirmation; AID 493076; TRH receptor cell assay, enhancer confirmation qHTS; 970 tested, under 10 active; shares compounds with TRHR enhancer-1; activity change, negative = inhibition, % at 46.1 µM;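 note: compound effect scored on response to added TRH at EC20 of 10 nM; 0% is about no effect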
TRHR agonist-2 – human TRH receptor agonism confirmation; actives 8% (n = 970); Potency, µM (top dose mostly 46.1 µM), for the others: at the top dose activation, actives largely listed as activators; AID 493078; shares compounds with TRHR enhancer-1; TRHR-expressing cells, agonist activation read-out; note: potency is the fitted concentration of half-maximal effect; 0% is about no effect; nearly all actives have a fitted effect of over 75% in size
Numbers without * were called inactive; ? = inconclusive; nt = no result shown. Unless noted, calls come from the whole dose curve; as a rule, active = well fitted curve in the direction sought with a large enough effect; inconclusive = small, poorly fitted or top-dose-only effect, or another doubt; inactive = no such curve, though single readings can be large; an effect the other way counts as inactive or inconclusive.

SMILES | TRHR agonist-1 | D1 antag | TRHR enhancer-1 | USP1-UAF1 inh | D1 PAM | D1 ag | TRHR enhancer-2 | TRHR agonist-2
Cc1cccc(NC(=O)C(Cc2ccccc2)NS(=O)(=O)c2ccc3c(c2)c(=O)n(C)c(=O)n3C)c1 (configuration not stated) | -0.6 | -6.9 | -7.2 | -23.3% | -5.0 | 6.2 | nt | nt
NS(=O)(=O)c1ccc(NC(=O)CN2C(=O)COc3ccc(Cl)cc32)cc1 | -0.5 | -3.4 | -6.2 | -2.6% | -6.0 | -1.5 | nt | nt
COc1ccc(-c2cc(C(F)(F)F)c3c(n2)sc2c(O)cc(=O)[nH]c23)c(OC)c1 | 34.5* | -15.4 | 8.3 | ? | -2.3 | 41.6* | 4.4 | ?
O=[N+]([O-])c1ccc(Cl)c(-c2ccc(/C=N/c3c(-c4ccco4)nc4ccccn34)o2)c1 | nt | nt | nt | -15.3% | nt | nt | nt | nt
CN1CCN(NC(=O)NC2CCCCC2)CC1 | 0.9 | -39.0* | 41.1* | -17.4% | 1.8 | 27.6 | 8.1 | 4.4%
COc1ccccc1NC(=O)c1sc2nc(C)c(C(=O)Nc3ccc(C)cc3C)c(-c3cccs3)c2c1N | 4.6 | -7.9 | -3.1 | ? | -3.5 | 25.8 | nt | nt
CC1(C)NC(=O)N(CC(O)Cn2nnc3ccccc32)C1=O (configuration not stated) | 0.1 | -0.4 | 50.5* | -14.6% | 0.7 | 3.3 | -1.4 | 0.4%
CCCC1CCC(C(=O)Nn2cnc3ccccc3c2=O)CC1 (configuration not stated) | 0.0 | 13.4 | 0.5 | -9.6% | 3.7 | -3.7 | nt | nt
CS(=O)(=O)c1ccc(Cl)c(NC(=O)COC(=O)c2c(Cl)cccc2Cl)c1 | -1.9 | -5.9 | 41.2* | -24.1% | -2.6 | 3.3 | 2.2 | 1.6%
N#Cc1c(N)nc(SCC(=O)OCc2ccccc2)c(C#N)c1-c1ccco1 | 0.2 | -19.9 | 65.2* | -16.1% | -6.2 | 3.4 | -8.3 | 4.0%
COc1ccc([N+](=O)[O-])cc1NC(=O)c1cn(-c2ccc(Cl)cc2)c(=O)c2ccccc12 | 0.3 | -23.0 | 71.7* | -9.9% | -4.3 | 4.1 | ? | 0.8%
C/C=C/c1cc(CN2CCN(c3ccccc3)CC2)c(O)c(OC)c1 | 1.6 | -10.6 | 41.5* | -13.4% | 1.8 | 2.7 | -3.0 | -0.7%
COc1cccc(C(=O)NC2=NC(c3ccccc3F)CC(=O)N2)c1 (configuration not stated) | 1.3 | -10.3 | -2.6 | -4.8% | -0.7 | 2.0 | nt | nt
Cc1nc2nc(NC(=O)c3ccc(Cl)cc3)[nH]n2c(=O)c1Cc1ccccc1 | 0.2 | -6.6 | 3.4 | 12.1% | 1.5 | 2.7 | nt | nt
Cc1nnc(SC(C)C(=O)Nc2ccc(Cl)cn2)n1Cc1ccccc1 (configuration not stated) | -0.2 | 30.0 | 2.1 | -26.9% | 0.0 | 1.7 | nt | nt
CCOC(=O)c1[nH]c(C)c(C(=O)N(CC)CC)c1C | -0.1 | -2.3 | 52.1* | -2.1% | -0.1 | 2.1 | -7.8 | 0.7%
Cn1c(O)c(N=NC(=N)N)c2ccccc21 | 0.9 | -14.1 | 66.4* | -8.4% | -10.2 | 1.7 | -1.7 | -0.6%
COc1ccc(CNCc2cccc3ccccc23)cc1 | 1.1 | 15.2 | 51.9* | -22.1% | -4.1 | 14.3 | ? | ?
CSc1ccc(/C=C/c2nc3ccccc3n2S(=O)(=O)c2cccc(Cl)c2)cc1 | -0.9 | -27.2 | -4.5 | -32.5% | -0.8 | 9.5 | nt | nt
CCc1ccccc1N(CC(=O)N/N=C/c1ccc(OC(=O)OC)c(OC)c1)S(C)(=O)=O | 43.2* | 10.1 | -3.6 | -6.6% | -7.3 | 0.1 | 3.8 | 0.8%
COc1cc(C(=O)Nc2cccc(-c3cn4cccnc4n3)c2)cc(OC)c1OC | -0.1 | -1.9 | 62.6* | -13.3% | 0.3 | 2.4 | 10.0 | -0.4%
CC(=O)Nc1ccc(NC(=O)c2ncoc2-c2ccco2)cc1 | 0.3 | 8.5 | -1.5 | 4.5% | 0.4 | -1.4 | nt | nt
COc1cc(NC(=O)CN2C(=O)C(c3ccc(C)cc3)=NC23CCCCC3)cc(OC)c1 | 0.1 | 4.0 | 1.1 | -13.7% | 4.0 | 4.3 | nt | nt
CC(C)c1c(C(=O)N/N=C/C=C/c2ccccc2)nnn1-c1nonc1N | -0.3 | 6.1 | 76.1* | -27.5% | -6.6 | 19.1 | 9.0 | 1.4%
CC(C)C(OC(=O)CNC(=O)c1ccccc1)C(=O)Nc1cc(C(F)(F)F)ccc1Cl (configuration not stated) | 0.9 | 19.9 | -5.9 | nt | 10.2 | 1.7 | nt | nt
SMILES | TRHR agonist-1 | D1 antag | TRHR enhancer-1 | USP1-UAF1 inh | D1 PAM | D1 ag | TRHR enhancer-2 | TRHR agonist-2
Cc1cccc(NC(=O)CCn2cnnn2)c1C | 1.9 | -2.2 | -8.1 | -9.8% | -0.9 | -0.4 | nt | nt
CCc1nc(Nc2ccncc2)c2oc3ccccc3c2n1 | 0.0 | 11.2 | 47.0* | -19.0% | 0.0 | 2.5 | -5.0 | -0.5%
O=[N+]([O-])c1cccc(N=Cc2sc3ccccc3c2O)c1 | 0.9 | -11.9 | 43.5* | nt | 0.1 | 5.0 | -3.4 | -0.3%
CCOc1ccc(C(=O)Nc2ccc3oc(-c4ccc5ccccc5c4)nc3c2)cc1 | 0.2 | -8.4 | 9.1 | 2.0% | 0.1 | 0.8 | nt | nt
O=C(COC(=O)c1c2c(nc3ccccc13)/C(=C/c1cccc([N+](=O)[O-])c1)CCC2)NC1CCS(=O)(=O)C1 (configuration not stated) | 0.7 | -9.8 | 42.5* | 0.2% | -3.7 | 3.9 | -0.1 | 1.5%
CC(C(=O)c1ccccc1)[n+]1cccc(C(N)=O)c1 (configuration not stated) | 0.4 | 9.7 | 41.1* | -9.4% | -7.7 | 4.8 | 0.7 | -0.7%
CC(NC(=O)c1ccncc1)c1ccccc1 (configuration not stated) | 0.5 | -3.1 | -7.8 | 4.7% | -5.6 | 0.9 | nt | nt
Cc1ccc(Cn2c(SCc3ccc(C(=O)NC4CCCCC4)cc3)nc3ccncc32)cc1 | 0.3 | -16.4 | 0.9 | -20.1% | -4.9 | 2.5 | nt | nt
Cn1c(C(=O)N2CCC(C(N)=O)CC2)cc2cc(Cl)ccc21 | 0.5 | 8.7 | 56.7* | -28.1% | -1.1 | 1.0 | 0.6 | 1.7%
O=P1(c2ccccc2)C=Cn2c1cc1c2CCCC1 (configuration not stated) | 0.1 | 7.3 | 60.1* | 3.8% | 2.2 | 0.4 | 11.7 | -0.6%
CCOC(=O)c1cc([N+](=O)[O-])sc1NC(=O)c1ccc(S(=O)(=O)N2CC3(C)CC2CC(C)(C)C3)cc1 (configuration not stated) | 36.6* | -3.9 | -16.2 | -21.5% | -5.2 | 6.7 | -2.3 | ?

Compound activity as filed in PubChem.
